# Screens (PubChem BioAssay)
# NOMO-1 viab: STK33 inhibitor candidate reducing NOMO-1 cell viability | inhibition, % (test concentration not listed) | NOMO-1 AML viability, CellTiter-Glo luminescence, 72 h | 37,000 tested, 7.5% active | AID 2330; in the data active means inhibition above about 80%; inconclusive means no clear call, values can overlap the other calls
# MITF inh: blocks MITF activity. 37,000 tested, 0.28% active. inhibition, % (concentration not given with the values). TRPM1 promoter luciferase, luminescence, 24 h; in the data active means inhibition above about 85%; inconclusive means no clear call, values can overlap the other calls; inactive means below about 68%;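 further: human melanocyte line stably carrying TRPM1 promoter luciferase reporter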
# YB-1 expr inh: YB-1 expression inhibition; delta delta Cp (YB-1 minus CDIP) (test concentration not listed); AID 434959; 30,000 tested, 0.37% active; U2OS, qRT-PCR YB-1 vs CDIP delta delta Cp, 16 h; stronger effect = higher value; zero = DMSO, each unit about twofold;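 active means delta delta Cp rounded down to an integer at or above 3, about 3 SD of DMSO wells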;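 further: higher means less YB-1 transcript or more CDIP transcript relative to DMSO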
# Hedgehog inh: Sonic Hedgehog pathway inhibition | AID 2313 | 22,000 tested, 2.1% active | inhibition, % (no concentration beside the values) | Shh-LIGHT2 Gli-luciferase reporter, 30 h;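 active means mean inhibition across valid replicates above about 65%, limit read from the data; inconclusive means mean under the limit, yet half or more replicates past it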;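 further: pathway switched on by Shh-conditioned medium diluted 1 in 25 in low serum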
# PD-1 reversal: reversal of PD-1 mediated T-cell inhibition | primary human CD4 T cells, PD-L1 beads, CellTiter-Glo 96 h | 29,000 tested, under 10 active | AID 2316 | activation, % (test concentration not listed); call rule not given here;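 further: 0% = median vehicle wells and 100% = positive control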
# Starred values were filed as active, the others as inactive; ? = inconclusive; . = no result given. Only some compounds are listed: those with a hit (about 7.4% of all), similar ones and a draw of the others.
SMILES,NOMO-1 viab,MITF inh,YB-1 expr inh,Hedgehog inh,PD-1 reversal
O=C(CN1CC(=O)Oc2ccccc21)OCC(=O)c1ccccc1,102.7*,30.6,0.12,27.6,-1.0
O=C(Oc1ccc(C=Nc2ccc(F)cc2)cc1)c1cccs1,10.9,-21.5,0.0478,-4.1,-0.7
COc1ccc(NC(=O)Nc2cccc3c2O[C@H](CN(C)Cc2ccc(Cl)c(Cl)c2)[C@@H](C)CN([C@H](C)CO)C3=O)cc1,103.1*,-8.4,-0.162,3.7,-5.5
CC1C(=O)C(=O)[C@@H]2O[C@@H]2C1=O (some centres not stated),95.7*,-4.0,-1.85,?,-0.1
C[C@@H]1CN([C@H](C)CO)C(=O)Cc2cc(NC(=O)Nc3ccc(C(F)(F)F)cc3)ccc2O[C@@H]1CN(C)C(=O)Nc1ccc2c(c1)OCO2,113.2*,6.1,0.317,35.9,-2.2
C[C@@H]1CN([C@@H](C)CO)C(=O)c2cc(NC(=O)Nc3cccc4ccccc34)ccc2O[C@@H]1CN(C)Cc1ccc2c(c1)OCO2,42.7,2.1,0.244,28.8,-1.6
CCCCc1ccc(NC(=O)N=S2CCN(C(=O)c3ccc(Cl)cc3)CC2)cc1,63.6,15.1,-0.281,7.5,-3.2
CN(C)/C=C/C(=O)c1ccc2c(c1)CCO2,109.6*,-26.5,0.158,-54.5,0.1
C=C1C(=O)O[C@@H]2CC=C(CCC(C)O)C(C)C[C@@H]12 (some centres not stated),121.1*,10.4,0.322,5.8,-7.7
C[C@H](CO)N1C[C@H](C)[C@H](CN(C)C(=O)Nc2ccc(F)cc2)Oc2c(NC(=O)Nc3cccc4ccccc34)cccc2C1=O,123.8*,?,-0.0933,28.0,-10.2
COC(=O)CCSc1ncnc2c1sc1nc(N3CCOCC3)c3c(c12)CCCC3,4.3,-40.8,.,.,-3.4
C[C@H](CO)N1C[C@H](C)[C@H](CN(C)S(=O)(=O)c2ccc(F)cc2)Oc2c(NC(=O)CCCCCC(=O)Nc3ccccc3N)cccc2C1=O,94.9*,10.3,-0.188,.,0.5
C[C@@H]1CN([C@H](C)CO)C(=O)Cc2cc(NC(=O)Cc3ccccc3)ccc2O[C@@H]1CN(C)Cc1ccc(Oc2ccccc2)cc1,115.6*,2.7,0.0119,32.2,-4.6
C[C@@H]1CCCCO[C@H](CN(C)Cc2ccc(C(F)(F)F)cc2)[C@@H](C)CN([C@H](C)CO)C(=O)c2cc(NS(C)(=O)=O)ccc2O1,15.5,2.7,-0.0326,-12.0,.
COc1cc2c(c3c1C(=O)C[C@H](c1ccccc1)O3)C=CC(C)(C)O2,.,.,0.235,-25.1,.
C=CC(C)(C)[C@@]12CC(=O)C(=O)N3/C(=C/c4cnc[nH]4)C(=O)N[C@]31N(OC)c1ccccc12,117.9*,28.9,0.32,-17.4,0.2
C[C@H]1CN([C@@H](C)CO)C(=O)Cc2cc(NC(=O)Nc3ccc(F)cc3)ccc2O[C@@H]1CN(C)Cc1ccc(Oc2ccccc2)cc1,107.0*,8.8,0.475,18.1,1.0
Cc1ccc(N(CC(=O)NCc2ccco2)S(=O)(=O)c2ccc(C)cc2)cc1,7.5,-8.9,-0.304,-35.8,2.2
C[C@@H]1CN([C@H](C)CO)C(=O)c2cccc(NC(=O)CCCCCC(=O)Nc3ccccc3N)c2O[C@@H]1CN(C)Cc1ccccc1,47.9,-25.4,-0.698,.,0.9
CC(C)(O)C#Cc1ccccc1C(=O)NC(CC(=O)O)c1ccccc1 (configuration not stated),28.7,-33.8,.,.,.
O=C(Nc1ccc(S(=O)(=O)Nc2ncccn2)cc1)c1ccccc1Oc1ccccc1,-8.0,-3.1,.,.,1.7
Cc1cc(=S)nc(-c2ccccn2)[nH]1,112.4*,12.2,0.284,17.2,-5.3
O=C(Nc1ccccc1C(=O)N1CCOCC1)c1ccc(CN2CCOCC2)cc1,-31.1,3.5,.,.,.
COc1ccc(Cl)cc1Nc1nc(N)nc(-c2cc3ccccc3o2)n1,95.0*,28.0,.,.,.
CC(=O)Nc1ccc(NC(=O)c2cccc(C(=O)OC(C)C)n2)cc1,106.8*,-15.6,-0.0752,.,0.0
SMILES,NOMO-1 viab,MITF inh,YB-1 expr inh,Hedgehog inh,PD-1 reversal
Cc1cccc(NC(=O)CN(c2ccc(Br)c(C)c2)S(C)(=O)=O)c1,26.3,1.6,.,.,.
CCc1ccc(C(Nc2cc(C)ccn2)c2ccc3ccc(C)nc3c2O)cc1 (configuration not stated),89.2*,60.9,.,.,.
C=CCN1C(=O)/C(=C2\SC(=Nc3ccccc3)N(c3ccccc3)C2=O)c2ccccc21,20.3,8.6,-0.122,32.4,-0.7
O=C(Nc1ccc(NC(=O)c2ccccc2O)cc1)c1ccc(Cl)cc1,-16.9,-11.0,0.122,96.8*,3.3
C[C@H]1CN([C@@H](C)CO)C(=O)c2cc(NC(=O)Cc3cn(C)c4ccccc34)ccc2O[C@@H]1CN(C)Cc1ccc(-c2ccccc2)cc1,60.3,18.3,0.272,5.1,-2.4
CCN(CC)CCNc1ncnc2c1sc1nc(N3CCCC3)c3c(c12)CC(C)(C)OC3,113.3*,-23.4,.,.,-10.2
O=C(Oc1cccc2ccccc12)c1ccccc1,40.2,0.7,-0.397,-10.4,-1.2
C[C@H](CO)N1C[C@H](C)[C@H](CN(C)Cc2ccc(Cl)c(Cl)c2)Oc2ccc(NS(=O)(=O)c3ccc(Cl)cc3)cc2CC1=O,102.1*,27.1,0.45,21.8,1.1
CCCCc1ccc(-c2csc(NC(=O)c3ccccc3[N+](=O)[O-])c2C(N)=O)cc1,43.4,-11.4,.,.,-8.5
C[C@@H]1CN([C@H](C)CO)C(=O)c2cccc(NC(=O)Nc3ccc(F)cc3)c2O[C@@H]1CN(C)S(=O)(=O)c1ccccc1,31.1,-10.8,0.259,-4.7,-2.0
COc1ccc(OCCSc2nc3ccccc3n2C)cc1,2.6,-36.1,0.199,0.9,-0.6
CCOC(=O)C1CCN(C(=O)Nc2ccc3snnc3c2)CC1,105.8*,-4.2,.,.,-0.3
CC1(C)CC[C@]2(C(=O)O[C@@H]3O[C@H](CO)[C@@H](O)[C@H](O)[C@H]3O)CC[C@]3(C)C(=CCC4[C@@]5(C)C[C@H](O)[C@H](O[C@@H]6O[C@H](C(=O)O)[C@@H](O)[C@H](O)[C@H]6O)[C@@](C)(CO)C5CC[C@]43C)C2C1 (some centres not stated),-0.1,1.5,0.00723,-17.6,-0.6
C[C@H](CO)N1C[C@H](C)[C@@H](CN(C)Cc2ccc(Oc3ccccc3)cc2)Oc2ccc(NS(=O)(=O)c3ccc(F)cc3)cc2C1=O,58.0,12.0,-0.0459,.,-4.1
c1ccc(C(c2ccccc2)N2CCN(CCCc3c[nH]c4ccccc34)CC2)cc1,116.3*,4.1,-0.107,-12.9,-1.1
CC(Oc1ccc(C(C)(C)C)cc1)C(=O)NCc1ccco1 (configuration not stated),36.7,-6.7,.,.,0.5
CCCCCCCCCC/C=C\CCCCCCCc1cccc(O)c1C(=O)O,119.2*,80.7,-0.0678,103.1*,-7.0
COc1ccc(CCNC(=O)c2nc3ccccc3c(=O)n2-n2cccc2)cc1OC,-0.2,-10.7,-0.778,22.8,0.7
CC(C)NC(=O)Nc1ccc2c(c1)C(=O)N([C@H](C)CO)C[C@H](C)[C@H](CN(C)Cc1ccc(Cl)c(Cl)c1)OCCCC[C@@H](C)O2,100.7*,54.8,-0.13,28.8,-6.5
